{"source": "ChEMBL document CHEMBL3433997", "about": "“St. Jude Leishmania screening dataset” (2016)", "data": [{"target": "Glucose transporter (Leishmania mexicana) (UniProt O61059)", "assay": "ST_JUDE_LEISH: Cytotoxicity at 2uM final concentration against transgenic Leishmania Mexicana promastigotes LmGT2 that are glucose transport deficient and complemented with the L. Mexicana glucose transporter 2. Activity is measured by DNA content using SYBR green in vitro", "type": "functional", "units": {"inhibition": "%"}, "values": [{"smiles": "COc1cc2c(cc1C(F)(F)F)N(C(=O)Nc1cc(F)cc(-c3cncnc3)c1)CC2", "inhibition": 0.07}, {"smiles": "COc1ccc(Cl)cc1N1CCN(CCCNC(=O)c2ccc(-c3nc4cc(Cl)c(C)cc4[nH]3)s2)CC1", "inhibition": 1.42}, {"smiles": "COc1cc(C)nc2ccc(NC(=O)Nc3ccc([N+](=O)[O-])cc3C)cc12", "inhibition": 3.97}, {"smiles": "OC1CCCN(Cc2ccc(-c3cccc(-c4nc5ccccc5[nH]4)c3)cc2)C1", "note": "(stereo not given)", "inhibition": 2.79}, {"smiles": "O=C(Cn1c(CCc2cccc(F)c2F)nc(=O)c2ccccc21)N(Cc1ccc(-c2ccc(C(F)(F)F)cc2)cc1)C1CCN(C2CCOCC2)CC1", "inhibition": 1.17}, {"smiles": "O=C(C1CC1)N1c2ccccc2CCc2ccccc21", "inhibition": -0.64}, {"smiles": "CCCCC(N)COc1cccc2c(-c3ccncc3)c(-c3cccc(NC(=O)Nc4ccccc4)c3)nn12", "note": "(stereo not given)", "inhibition": 2.8}, {"smiles": "COc1ccc2c(C)cc(NCCCN(C)C)nc2c1", "inhibition": -1.1}, {"smiles": "Cc1ccc2c(c1)c(-c1ccccc1)c(-c1ccccc1)n2CC(O)CN1CCN(CC=Cc2ccccc2)CC1", "note": "(stereo not given)", "inhibition": 0.7}, {"smiles": "CN(C)CCOc1cc(NC(=O)c2ccc(-c3ccc(Cl)cc3Cl)cc2)ccc1-c1ccccc1", "inhibition": -0.43}, {"smiles": "Cc1cc(N[C@@H](CC(C)C)C(=O)NC2CCCC2)nc(NCCc2ccc(F)cc2)n1", "inhibition": 0.03}, {"smiles": "CCOC(=O)c1ccc(NC(=O)N(Cc2ccc(-c3ccc(CN4CCNCC4)cc3)cc2)C2CCN(Cc3ccccc3)CC2)cc1", "inhibition": -1.08}, {"smiles": "FC(F)(F)c1cccc(C=NNc2nc3ccccc3[nH]2)c1", "inhibition": 5.13}, {"smiles": "Cc1ccccc1CNc1noc(-c2sccc2Br)n1", "inhibition": -1.5}, {"smiles": "COC(=O)c1c(NC(=O)c2cccc(C(F)(F)F)c2)sc2c1CCN(Cc1ccccc1)C2", "inhibition": -1.31}]}]}
